The entries come from a sample that favours hits as a whole.
PL synth Enamine – blocks phospholipid synthesis in CHO cells, Enamine compounds; ZR-82 CHO cells, pyrene fatty acid UV survival, CellTiter Blue; peroxisome-deficient CHO-K1 mutant line; plus DGAT-1, DGAT-2 and ACAT inhibitors; calls only at 10 µM; 20,000 tested, 0.4% active; AID 1347385;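 active = cell survival signal 2 SD away from solvent-only control wells, confirmed on one or two retests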;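 note: 3 h compound exposure then viability read about one day after UV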
The depositor's hits bear a star; i = inactive; + = active, no number.

SMILES	PL synth Enamine
Cc1nc2sc(C(=O)N(C)Cc3ccc(Br)s3)c(C)c2c(=O)[nH]1	i
CN=c1scc(-c2ccc(F)cc2)n1/N=C/c1cccc(Br)c1	i
CN=c1scc(-c2ccc(OC(F)F)cc2)n1/N=C(\C)c1ccc(O)cc1O	+
S=C(NN=C1C2CC3CC(C2)CC1C3)Nc1ccc(Cl)c(Cl)c1	i
CCN(CC)S(=O)(=O)c1ccc(N=Nc2sc(N)nc2C)cc1	i
C[n+]1ccc(/C=C/C(=O)c2ccc3c4c(cccc24)CC3)cc1	i
CN(C)S(=O)(=O)c1ccc(N=Nc2sc(N)nc2-c2cc(F)ccc2F)cc1	i
Cc1cc(C(C)(C)C)cc(C)c1CSc1ncnc2ccccc12	i
Oc1[nH]c2ccc(Br)cc2c1N=Nc1ccccn1	i
Cc1cc(C)c2[nH]c(O)c(N=Nc3ccccn3)c2c1	+
Cc1nc(N)sc1N=Nc1cc(C(F)(F)F)ccc1Cl	+
Cc1cc(Sc2ncnc(N)c2[N+](=O)[O-])ncn1	+
NC(=S)N=Nc1c2[nH]c3ccccc3nc-2c2ccccc12	i
CNS(=O)(=O)c1ccc(/C(C)=N/Nc2cc(C)c3cc(C)cc(C)c3n2)cc1	+
O=[N+]([O-])c1ccc(N2CCNCC2)c(S(=O)(=O)N2CCOCC2)c1	i
c1ccc(N/N=C2\CCCc3ccccc32)nc1	i
Cc1cc(C)nc(NNc2ncnc(N)c2[N+](=O)[O-])n1	i
NC(=O)NCCCCC(NC(N)=O)C(=O)O (centres undefined)	i
O=C(CSc1nnnn1C1CC1)N1CCN(C(=O)c2cccs2)CC1	i
O=C(O)CC1Sc2ccccc2NC1=O (centres undefined)	i
CSCCCNC(=S)NC1CCOc2ccccc21 (centres undefined)	i
Oc1ccc(N=Nc2ccc3c(c2)OCCO3)c2ncccc12	i
Nc1nc(N)nc(COC(=O)c2cccs2)n1	i
Cc1ccc(S(=O)(=O)N2CCCC(C(F)(F)F)C2)s1 (centres undefined)	i
O=C(Cn1cnc2sccc2c1=O)Nc1nccs1	i
SMILES	PL synth Enamine
COc1ccc(C2=CSC3=C(C(=O)c4ccc(OC)c(OC)c4OC)CCN23)cc1	i
Cc1nc(N)sc1N=Nc1ccc(Br)cc1	+
O=c1[nH]c(=S)[nH]c(O)c1C=NC1CCCCCC1	i
Cn1/c(=N/N=C/c2cn(-c3ccccc3)nc2-c2cc3ccccc3o2)sc2ccccc21	i
O=[N+]([O-])c1ccc(N=Nc2ccc(N(CCO)CC(F)(F)C(F)F)cc2)c(Cl)c1	+
CN1c2ccccc2C(C)(C)C12C=Cc1cc([N+](=O)[O-])ccc1O2 (centres undefined)	i
CC(C)(C)C(=O)/C=c1\[nH]c(=O)/c(=C\c2ccsc2)s1	i
Cc1[nH]c2ccccc2c1N=Nc1cccnc1	i
CN(C)c1ccc(N=Cc2sc3ccccc3c2Cl)cc1	i
Oc1ccc2ccccc2c1N=Nc1ccc2c(c1)OCCO2	+
Cc1cc(C)c2nc(-n3nc(C)cc3C)cc(C)c2c1	i
C/C(=N\NS(=O)(=O)c1ccc(C)cc1)c1ccc2c(c1)OCCO2	i
O=S(=O)(NC(=S)NC1CCCCC1)c1cccs1	i
Brc1cc(Br)c2cccnc2c1OCc1nc2ccccc2s1	i

From PubChem BioAssay
